Experimental data: PubChem BioAssay AID1461 (National Center for Advancing Translational Sciences (NCATS), 2008)
Screen size: about 220,000 compounds; about 2,300 (1%) were called active. Not shown: some 6% with an inconclusive outcome. The call rests on the fitted dose curve; in most records, active means well fitted inhibition curve with a large enough effect; inconclusive means small, poorly fitted or top-dose-only effect, or effect the other way; inactive means no such curve, though single readings can be large or run the other way. Many of the other results were omitted from the sample, so actives are more common in it than they were.

What follows are compounds tested against Neuropeptide S receptor (Homo sapiens) (UniProt Q6W5P4) (assay: qHTS Assay for Antagonists of the Neuropeptide S Receptor: cAMP Signal Transduction). Conditions: CHO-NPSR cells, cAMP TR-FRET, antagonist mode; series mostly up to 38.3 µM; activity change, negative = inhibition: at the top concentration.
Further: nearly all actives have a fitted effect of over 50% in size.
On the % scale 0 is the no-effect control and ±100 the full control effect; potency means the concentration at half of the fitted maximal effect.

Neuropeptide S receptor (Homo sapiens), sequence (Q6W5P4 whole entry, looked up): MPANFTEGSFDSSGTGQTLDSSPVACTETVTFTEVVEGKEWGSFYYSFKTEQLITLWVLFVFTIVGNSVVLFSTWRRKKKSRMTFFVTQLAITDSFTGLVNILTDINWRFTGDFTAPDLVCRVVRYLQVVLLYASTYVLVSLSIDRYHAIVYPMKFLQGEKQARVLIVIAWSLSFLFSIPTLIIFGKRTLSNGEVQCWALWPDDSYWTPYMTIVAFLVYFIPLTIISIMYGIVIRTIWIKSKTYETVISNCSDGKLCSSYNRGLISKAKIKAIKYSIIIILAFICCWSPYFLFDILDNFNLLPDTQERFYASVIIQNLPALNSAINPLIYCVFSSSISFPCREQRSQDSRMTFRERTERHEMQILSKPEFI

SMILES | activity change, negative = inhibition | Potency
O=c1c2ccccc2c(-c2ccccc2)nn1Cc1ccccc1 | -19.8% (inactive) | –
O=C(Nc1ccccc1)Nc1nnc(COc2ccccc2F)s1 | -5.72% (inactive) | –
O=C(O)c1cccnc1Sc1ncnc2sc3c(c12)CCC3 | -3.47% (inactive) | –
CN(C)C(=S)Nc1ccc(Br)cc1Cl | -9.99% (inactive) | –
Cc1ccc(NC(=O)/C(=C/c2ccc([N+](=O)[O-])cc2)NC(=O)c2ccccc2)cc1 | 7.14% (inactive) | –
O=C(Nc1nnc(COc2ccccc2)s1)Nc1ccccc1F | 14.2% (inactive) | –
O=C(NCC(c1cccs1)N1CCOCC1)c1cc(-c2ccccn2)nc2ccccc12 (centres undefined) | 7.93% (inactive) | –
O=C(CN1CCCCC1)Nc1ccccc1Cl | -3.09% (inactive) | –
CCOc1ccc(-c2n[nH]c(C)c2-c2ccccn2)c(O)c1 | -0.578% (inactive) | –
Cc1cc(C)cc(NC(=O)NC2CCN(CC(=O)Nc3cccc(Cl)c3C)CC2)c1 | -25.3% (inactive) | –
Cc1ccc(C(O)P(=O)(OC(C)C)c2ccc(N(C)C)cc2)cc1 (centres undefined) | 7.66% (inactive) | –
COC(=O)c1ccc(COc2ccc(/C=N/NC(=O)C(=O)Nc3ccc(OC)cc3)cc2OC)o1 | 7.97% (inactive) | –
COc1ccc(NC(=O)C2=NNC(=O)CC2)cc1S(=O)(=O)N1CCCCC1 | 0.183% (inactive) | –
Cn1c(SCC(=O)c2ccc(F)cc2)nnc1-c1ccccn1 | -7.53% (inactive) | –
O=C(Nc1ccccc1Cl)/C(Cl)=C(\Cl)S(=O)c1ccccc1 (centres undefined) | – | 7.94 µM (active)
Cc1ccccc1CSc1nnc(CCCCCNC(=O)OC(C)(C)C)o1 | -26% (inactive) | –
COC(C[C@H](O)CC(=O)COCc1ccccc1)OC | 19.4% (inactive) | –
CCCN(CCC)S(=O)(=O)c1ccc(C(=O)N2CC3CCC(CC3)C2)cc1 | 59.1% (inactive) | –
O=C(/C=C/c1ccccc1[N+](=O)[O-])NCC1CCCO1 (centres undefined) | 12.9% (inactive) | –
COc1ccc(/C=C/c2nnc(NC(=O)C(C)C)s2)cc1 | 1.52% (inactive) | –
COc1ccc(CCNC(=O)C(=O)NCC2CCNCC2)cc1OC | -20.8% (inactive) | –
CS(=O)(=O)c1sc(C(=O)NC(=S)Nc2ccc(OC(F)(F)F)cc2)c2c1C=CCC2 | 0.129% (inactive) | –
CC(=O)c1cc(NC(=O)c2ccccc2)c(=O)oc1/C=C/N(C)C | – | 10 µM (active)
COCc1cc(=O)[nH]c(-c2ccc(C(F)(F)F)cc2)n1 | -8.06% (inactive) | –
CCCCCCCCCCCCC(NC(C)=O)(C(=O)OCC)C(=O)OCC | 40.3% (inactive) | –
COc1ccc(CCNC(=O)C(Sc2ccccn2)c2ccccc2)cc1OC (centres undefined) | -4.36% (inactive) | –

SMILES | activity change, negative = inhibition | Potency
O=S(=O)(NCc1ccco1)c1cnc(Cl)c(Cl)c1 | 25.6% [at 7.67 µM] (inactive) | –
CC(C)OP(=O)(OC(C)C)C(Nc1ccccc1)c1cccc([N+](=O)[O-])c1 (centres undefined) | -43.6% (inactive) | –
CC(=O)Nc1nc2ccccc2n1Cc1ccc(C)cc1 | 2.41% (inactive) | –
COc1cc(C(CCN2CCN(c3ccccc3)CC2)c2c(OC)cc(OC)c3ccc(=O)oc23)cc(OC)c1OC (centres undefined) | – | 10 µM (active)
Cc1ccc(C2C3=C(Nc4[nH]n(-c5ccccc5)c(=O)c42)c2ccccc2C3=O)cc1 (centres undefined) | -43.2% (inactive) | –
COC(C[C@@H](O)[C@H](C)[C@H](O)COCc1ccccc1)OC | 21.1% (inactive) | –
Cc1nn(-c2ccccn2)c2c1C(c1ccncc1)C1=C(CC(C)(C)CC1=O)N2 (centres undefined) | -14.2% [at 46.1 µM] (inactive) | –
Brc1ccc2ncnc(NCc3cccnc3)c2c1 | 48.1% (inactive) | –
COc1ccc(N2C(=O)c3ccccc3NC2c2ccc(OC)c(CN3CCOCC3)c2)cc1 (centres undefined) | -35.7% (inactive) | –
COCCN(Cc1cc2cc3c(cc2nc1Cl)OCO3)C(=O)c1cccc(C)c1 | -4.29% (inactive) | –
O=C(Cn1cnc2ccccc2c1=O)Nc1cccc(S(=O)(=O)N2CCCCC2)c1 | -8.02% (inactive) | –
Cc1ccc(C(=O)NNC2=Nc3cc([N+](=O)[O-])ccc3OC2)cc1 | -1.29% [at 7.67 µM] (inactive) | –
CN1CCN(c2ccc(NC(=O)COc3ccc(Cl)cc3Cl)cc2)CC1 | 3.6% [at 7.67 µM] (inactive) | –
CCC(=O)NC(=S)Nc1ccc(NC(=O)c2ccco2)c(Cl)c1 | -27.6% (inactive) | –
N#CCCCn1c(O)c(N=NC(=O)C(O)c2ccccc2)c2ccccc21 (centres undefined) | -19.2% (inactive) | –
N#CC1=C(N)Oc2c(sc3ccccc23)C1c1ccco1 (centres undefined) | -7.26% [at 7.67 µM] (inactive) | –
C=CCCN(Cc1ccccc1)S(=O)(=O)c1ccccc1Br | -39.7% (inactive) | –
O=C(CCCl)Nc1ccc(S(=O)(=O)NCc2ccco2)cc1 | 9.32% (inactive) | –
CCOC(=O)c1c(C)[nH]c2c1-c1ccccc1C(=O)C2=O | 6.24% (inactive) | –
Nc1scc[n+]1Cc1cccc2cccnc12 | -4.76% (inactive) | –
O=C(NCc1ccccn1)c1cc(Br)ccc1Cl | 7.75% (inactive) | –
COc1ccc(NC(=O)/C(Cl)=C(/Cl)S(=O)Cc2ccc(C)cc2)cn1 (centres undefined) | – | 1 µM (active)
O=C(CC(O)(C(F)(F)F)C(F)(F)F)Nc1ccc(Cl)c(Cl)c1 | – | 6.31 µM (active)
CC(C)S(=O)(=O)c1csc(NC(=O)Nc2ccc(Cl)cc2)c1Cl | 14.8% [at 7.67 µM] (inactive) | –
N#CC1=C(SCc2ccccc2)NC(=O)C(C#N)C12CCCC2 (centres undefined) | 3.01% [at 46.1 µM] (inactive) | –
CCOC(=O)CC1C(=O)NCCN1c1nc2c(C)cccn2c(=O)c1/C=C1\SC(=S)N(C(C)CC)C1=O (centres undefined) | – | 12.6 µM (active)

SMILES | activity change, negative = inhibition | Potency
CCCc1nc2c(C)cc(-c3nc4ccccc4n3C)cc2n1Cc1ccc(-c2ccccc2C(=O)O)cc1 | – | 1.26 µM (active)
N#Cc1c(NCCO)ccc([N+](=O)[O-])c1NCCO | 8.09% (inactive) | –
Cc1nc2nc(SCC(=O)c3ccccc3)[nH]c2cc1Br | -26.3% (inactive) | –
CC(=O)Nc1ccc(CC#N)cc1 | -15.3% (inactive) | –
NC(=O)N/N=C\c1cccs1 | 14% (inactive) | –
CC(C)CCn1c(CN(C)Cc2ccccc2)nc2c1c(=O)n(C)c(=O)n2C | -20.1% [at 46.1 µM] (inactive) | –
CC(=O)O[C@]1(C(C)=O)CC[C@H]2[C@@H]3C=C(C)C4=CC(=O)CC[C@]4(C)[C@H]3CC[C@@]21C | – | 3.98 µM (active)
O=[N+]([O-])c1c(NCCO)cc(Sc2nc3ccccc3s2)c2nonc12 | – | 10 µM (active)
S=c1[nH]nc(-c2cccnc2)n1/N=C/C(Cl)=C\c1ccccc1 | -30.4% (inactive) | –
CC(=O)NC(=S)Nc1ccc(NC(=S)NC(=O)c2ccc([N+](=O)[O-])cc2)cc1 | 14.8% (inactive) | –
C#CCO[C@@H]1C[C@H](n2cnc3c(=O)[nH]c(NC(=O)C(C)C)nc32)O[C@@H]1CO | 10.8% (inactive) | –
O=C(COc1ccccc1)N1CCN=C1SCc1cccc(F)c1 | -1.12% (inactive) | –
O=C(Nc1cccnc1Oc1ncnc2cc(Cl)ccc12)c1ccc(F)cc1 | 4.01% (inactive) | –
CSCC[C@H](NC(=O)CCCn1nnc2ccccc2c1=O)C(=O)O | -7.89% (inactive) | –
CCC(=O)NCCc1nc2ccccc2n1CC | -9.81% [at 46.1 µM] (inactive) | –
CCOc1ccc(/C(O)=C2\C(=O)C(=O)N(c3ccc(OC)cc3)C2c2ccccc2[N+](=O)[O-])cc1 (centres undefined) | 30.9% (inactive) | –
COc1ccc(C(CC(=O)N2CCN(c3ccccc3)CC2)c2c(O)cc(OC)cc2OC)cc1 (centres undefined) | -25.2% (inactive) | –
CCOC(=O)/C(=C\c1ccc([N+](=O)[O-])cc1)C(=O)c1cc(C(C)=O)c(Nc2ccccc2)s1 | – | 7.94 µM (active)
Cc1ccc(SC(CC(=O)c2ccc(C(C)(C)C)cc2)C(=O)O)cc1 (centres undefined) | – | 10 µM (active)
CCOC(=O)CC1C(=O)NCCN1C(=O)COc1ccc(Br)cc1C (centres undefined) | 2.52% [at 46.1 µM] (inactive) | –
Cc1sc(NC(=S)NC(=O)c2cccs2)nc1-c1ccc(CC(C)C)cc1 | – | 12.6 µM (active)
Cc1cc(-c2n[nH]c(=S)n2/N=C/c2ccco2)n[nH]1 | 2.84% (inactive) | –
O=C(Nc1ccc(Cl)cc1)/C(=C1\CCCN1)[N+](=O)[O-] | -27.6% (inactive) | –
Cc1cc(N2C(=O)C(=O)/C(=C(/O)c3ccc(Cl)cc3)C2c2cccc(Br)c2)no1 (centres undefined) | – | 12.6 µM (active)
CCOC(=O)c1c(C)[nH]c(=S)c(C#N)c1-c1ccccc1 | – | 7.94 µM (active)
C/C(CC(=O)NC(C)c1ccccc1)=N\NC(N)=S (centres undefined) | 21.5% (inactive) | –

SMILES | activity change, negative = inhibition | Potency
O=C(NNC(=O)c1csc(-c2cccnc2)n1)Nc1ccc(Cl)cc1 | -1.58% (inactive) | –
NC(=S)Nc1c(Cl)cccc1Cl | 7.17% [at 7.67 µM] (inactive) | –
CC(C)(C)c1ccc(CCC2OCC(CN3CCOCC3)O2)cc1 (centres undefined) | -9.52% (inactive) | –
CCOC(=O)c1cc2c(=O)n3ccccc3nc2n(CC(C)C)c1=NC(=O)c1c(-c2c(F)cccc2Cl)noc1C | – | 3.98 µM (active)
O=C1CCC(=O)N(O)CCCCCNC(=O)CCC(=O)N(O)CCCCCNC(=O)CCC(=O)N(O)CCCCCN1 | 15.4% (inactive) | –
Cc1ccc(NC(=O)C/C(N)=N/O)cc1Cl | -0.778% [at 7.67 µM] (inactive) | –
O=C(CNCc1cccs1)Nc1cc(S(=O)(=O)N2CCCC2)ccc1Cl | -21.1% (inactive) | –
COC(=O)c1cc(C(=O)OCC(=O)Nc2cc(C)on2)cc([N+](=O)[O-])c1 | -14.2% (inactive) | –
Nc1ccc(N=Nc2ccccc2Cl)c(N)n1 | -6.42% (inactive) | –
CCN(CC)P(=O)(Nc1ccc(SC(F)F)cc1)c1ccc(N(C)C)cc1NC(=O)c1ccco1 (centres undefined) | – | 5.01 µM (active)
O=C(O)C1CCN(c2ccc([N+](=O)[O-])cc2[N+](=O)[O-])CC1 | 1.93% (inactive) | –
CCC1=NN2C(=N)/C(=C/c3cc(C)n(-c4ccccc4)c3C)C(=O)N=C2S1 | 19.1% (inactive) | –
COc1ccc2cc1Oc1ccc(cc1)C[C@H]1c3cc(c(OC)cc3CCN1C)Oc1c(O)c(OC)cc3c1[C@H](C2)N(C)CC3 | 6.91% (inactive) | –
O=C(Nc1ccc2c(c1)OCCO2)c1ccoc1 | -1.7% (inactive) | –
C/C(=N/OC(=O)c1c(-c2c(F)cccc2Cl)noc1C)c1cnccn1 | 21.6% (inactive) | –
C=CCNC(=O)CSc1nc2scc(-c3ccco3)c2c(=O)n1CC=C | -7.73% (inactive) | –
CCN(CC)CCC(c1cc(OC)c(OC)c(OC)c1)c1c(OC)cc(OC)c2c(-c3ccccc3)cc(=O)oc12 (centres undefined) | -24.9% (inactive) | –
Cc1cc(C)c(C)c(S(=O)(=O)N[C@@H](C)C(=O)OC(C)C(=O)NC(N)=O)c1C (some centres undefined) | 16.8% (inactive) | –
O=C1CN(c2nc(-c3ccccc3)c3cc(Br)ccc3n2)c2ccccc2N1 | – | 6.31 µM (active)
CC(C)n1c(CN2CCN(Cc3ccccc3)CC2)nc2ccccc21 | 15.9% (inactive) | –
O=C(Nc1ccccc1)O/N=C1/CCCc2occc21 | 2.04% (inactive) | –
S=C(NCCc1ccccc1)Nc1ccccc1 | -3.61% (inactive) | –
Cc1ccc(S(=O)(=O)/N=C(/NC(=S)Nc2c(C)n(C)n(-c3ccccc3)c2=O)c2ccccc2)cc1 | -10.6% (inactive) | –
NC(=O)NC(=O)CSc1nc2cc([N+](=O)[O-])ccc2n1-c1cccc(C(F)(F)F)c1 | -43.8% (inactive) | –
CCC(=O)c1ccc(OCC(=O)Nc2ccc3nc(C)sc3c2)cc1 | -3.19% (inactive) | –
Cn1cnc(S(=O)(=O)Nc2ccc3c(c2)OCCO3)c1 | 9.08% (inactive) | –
